Results published in PubChem BioAssay (NCI).
Compounds without any hit were thinned out: in the full panel of roughly 83,000, 20% have a hit.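 For each line, cells grew in 96-well plates with the test compound present at a single concentration for 48 hours.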 Unmarked numbers belong to inactive results. Activity calls are given as the source filed them. How the source made its calls: active means growth percent below 10; inactive means the rest.

How the values were obtained:
Experiment in all cases: NCI-60 one-dose screen, 48 h (100 = growth as untreated, 0 = no growth, -100 = all killed)
DU-145 prostate = conditions: 10 µM unless noted
K-562 leukemia = conditions: 10 µM unless noted
MALME-3M melanoma = conditions: 10 µM unless noted
RXF 393 renal = conditions: 10 µM unless noted
SF-295 CNS = conditions: 10 µM unless noted
UACC-257 melanoma = conditions: 10 µM unless noted
HCT-15 colon = conditions: 10 µM
HT29 colon = conditions: 10 µM unless noted
SNB-75 CNS = conditions: 10 µM unless noted
SNB-19 CNS = conditions: 10 µM unless noted
PC-3 prostate = conditions: 10 µM unless noted
SK-MEL-5 melanoma = conditions: 10 µM unless noted
CAKI-1 renal = conditions: 10 µM unless noted
A498 renal = conditions: 10 µM unless noted
HL-60(TB) leukemia = conditions: 10 µM unless noted
BT-549 breast = conditions: 10 µM
HCC-2998 colon = conditions: 10 µM unless noted
LOX IMVI melanoma = conditions: 10 µM unless noted
MOLT-4 leukemia = conditions: 10 µM
T-47D breast = conditions: 10 µM unless noted

## C/C(=C\C(=O)O[C@H]1[C@@H]2[C@H](C)CC[C@H]2[C@]2(C)O[C@@]1(C1CCCCC1)C[C@H]2OC(=O)CO)c1ccccc1
DU-145 prostate
  growth: 66.1%
K-562 leukemia
  growth: 23.2%
MALME-3M melanoma
  growth: 64.4%
RXF 393 renal
  growth: -10.1% (active)
SF-295 CNS
  growth: 50.5%
UACC-257 melanoma
  growth: 44.2%
HCT-15 colon
  growth: 18.7%
HT29 colon
  growth: 9.35% (active)
SNB-75 CNS
  growth: 68.3%
SNB-19 CNS
  growth: 64.4%
PC-3 prostate
  growth: 17.9%
SK-MEL-5 melanoma
  growth: 71.7%
CAKI-1 renal
  growth: -25% (active)
A498 renal
  growth: -83% (active)
HL-60(TB) leukemia
  growth: -27.8% (active)
BT-549 breast
  growth: -6.37% (active)
HCC-2998 colon
  growth: 25.9%

## CC12CCC(=O)C=C1CCC1C2CCC2(C)C(C(=O)COC(=O)Cc3ccc(N(CCCl)CCCl)cc3)CCC12 (stereo unspecified)
DU-145 prostate
  growth: 109%
K-562 leukemia
  growth: 77.5%
MALME-3M melanoma
  growth: 168%
SF-295 CNS
  growth: 74.5%
HCT-15 colon
  growth: 86.2%
HT29 colon
  growth: 88.5%
SNB-75 CNS
  growth: 83.3%
SNB-19 CNS
  growth: 96.2%
PC-3 prostate
  growth: 36.1%
SK-MEL-5 melanoma
  growth: 85%
LOX IMVI melanoma
  growth: 86.4%
CAKI-1 renal
  growth: 27.4%
A498 renal
  growth: 69.8%
HL-60(TB) leukemia
  growth: 26.7%
MOLT-4 leukemia
  growth: 49.5%
T-47D breast
  growth: 89.2%
HCC-2998 colon
  growth: -28.3% (active)

## CC(C)(C)NCC(O)c1ccccc1Cl (stereo unspecified)
DU-145 prostate
  growth: -27.8% (active)
K-562 leukemia
  growth: 17.5%
MALME-3M melanoma
  growth: 35.8%
RXF 393 renal
  growth: -19.8% (active)
SF-295 CNS
  growth: -3.79% (active)
UACC-257 melanoma
  growth: 54.5%
HCT-15 colon
  growth: 58.9%
HT29 colon
  growth: 2.91% (active)
SNB-75 CNS
  growth: -24.4% (active)
SNB-19 CNS
  growth: 27.8%
PC-3 prostate
  growth: 18%
LOX IMVI melanoma
  growth: 35.1%
CAKI-1 renal
  growth: 54.6%
A498 renal
  growth: -9.2% (active)
HL-60(TB) leukemia
  growth: 1.68% (active)
MOLT-4 leukemia
  growth: 31.6%
T-47D breast
  growth: 51.5%
BT-549 breast
  growth: 35.2%
HCC-2998 colon
  growth: -28.8% (active)

## c1ccc([As]=[As]c2ccccc2)cc1 (stereo unspecified)
DU-145 prostate
  growth: -6.06% (active)
K-562 leukemia
  growth: -60.2% (active)
MALME-3M melanoma
  growth: -84.5% (active)
RXF 393 renal
  growth: -80.3% (active)
SF-295 CNS
  growth: 43.8%
UACC-257 melanoma
  growth: -71.4% (active)
HCT-15 colon
  growth: -86.2% (active)
HT29 colon
  growth: -82.8% (active)
SNB-75 CNS
  growth: 14.3%
SNB-19 CNS
  growth: 20.5%
PC-3 prostate
  growth: -22.9% (active)
SK-MEL-5 melanoma
  growth: -70.5% (active)
LOX IMVI melanoma
  growth: -74.5% (active)
CAKI-1 renal
  growth: -51.4% (active)
A498 renal
  growth: -48.5% (active)
HL-60(TB) leukemia
  growth: -50.4% (active)
MOLT-4 leukemia
  growth: -49.1% (active)
T-47D breast
  growth: -73.1% (active)
BT-549 breast
  growth: -96.5% (active)
HCC-2998 colon
  growth: 0.927% (active)

## C[CH2][Pb]([CH2]C)([CH2]C)[O]C(=O)c1ccc(N)cc1
DU-145 prostate
  growth: 68%
K-562 leukemia
  growth: 38.6%
MALME-3M melanoma
  growth: 40.3%
RXF 393 renal
  growth: 34.2%
SF-295 CNS
  growth: 91.2%
HCT-15 colon
  growth: 66.1%
HT29 colon
  growth: 79.8%
SNB-75 CNS
  growth: 47.2%
PC-3 prostate
  growth: 57.5%
SK-MEL-5 melanoma
  growth: 39%
LOX IMVI melanoma
  growth: 68.5%
CAKI-1 renal
  growth: 65.5%
A498 renal
  growth: 60.3%
HL-60(TB) leukemia
  growth: 56.1%
MOLT-4 leukemia
  growth: 60.5%
T-47D breast
  growth: 47.6%
BT-549 breast
  growth: 56.9%
HCC-2998 colon
  growth: 67.5%
